Several values for one entry are separate records, joined by “and”; a condition that tells them apart may be missing. Equal values may be shown once. Inconclusive results are not listed. Activity calls are given as the source filed them. Unless noted, calls come from the whole dose curve; as a rule, active = well fitted curve in the direction sought with a large enough effect; inconclusive = small, poorly fitted or top-dose-only effect, or another doubt; inactive = no such curve, though single readings can be large; an effect the other way counts as inactive or inconclusive.
What was measured:
[1] = MultiTox-Fluor Cytotoxicity Assay - LYMP1-002 - Live Cells (AID 955);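 note: cells exposed to compound for 16 hours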; note: potency is the fitted concentration of half-maximal effect
Summary of the method: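 After 16 h compound exposure at 37 C, live LYMP1-002 lymphoblastoid cells (2500/well) were quantified by cleavage of cell-permeant GF-AFC substrate, read at 405/510 nm after 60 min. Concentration-response fitted with Hill equation for AC50.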

[2] = MultiTox-Fluor Cytotoxicity Assay - LYMP1-002 - Dead Cells (AID 960); note: nearly all actives have a fitted effect of over 60% in size; note: potency is the fitted concentration of half-maximal effect
Summary of the method: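 Dead-cell fluorescence (Ex/Em 485/520) after 16 h compound exposure at 37 C of LYMP1-002 lymphoblastoid cells in complete medium; AC50 by Hill equation, with data scaled between DMSO and 15 uM tetraoctylammonium bromide.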

[3] = Cell Viability - LYMP2-005 (AID 967); note: potency is the fitted concentration of half-maximal effect
Summary of the method: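 LYMP2-005 human lymphoblastoid cells (2500/well) were treated with compounds for 24 h at 37 C. Intracellular ATP was then measured by CellTiter-Glo luminescence after 30 min at room temperature. AC50 values came from Hill-equation fits of qHTS concentration-response data.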

[4] = Cell Viability - LYMP2-011 (AID 969); note: nearly all actives have a fitted effect of over 60% in size; note: potency is the fitted concentration of half-maximal effect
Summary of the method: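 Cytotoxicity qHTS with ATP content as read-out: lymphoblastoid cells (2500/well) exposed to compound for 24 h at 37 C, then luciferase luminescence measured. Concentration-response data fitted with the standard Hill equation to give AC50.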

[5] = Cell Viability - LYMP2-019 (AID 973); note: nearly all actives have a fitted effect of over 55% in size; note: potency is the fitted concentration of half-maximal effect
Summary of the method: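 AC50 values come from Hill-equation fits of luminescent intracellular ATP (CellTiter-Glo, 30 min, room temperature) following 24 h compound exposure at 37 C. Cells: LYMP2-019 lymphoblastoid line, 2500 per well, in complete culture medium.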

[6] = Cell Viability - LYMP2-002 (AID 977); note: potency is the fitted concentration of half-maximal effect
Summary of the method: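 Human lymphoblastoid cells (2500/well) in complete medium were preincubated 5 hr at 37 C, then exposed to compounds for 24 hr at 37 C. Intracellular ATP was read by CellTiter-Glo luminescence; AC50 came from Hill-equation concentration-response fits.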

[7] = Cell Viability - LYMP2-008 (AID 980); note: nearly all actives have a fitted effect of over 60% in size; note: potency is the fitted concentration of half-maximal effect
Summary of the method: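 Cytotoxicity determined from ATP-dependent luciferase luminescence (CellTiter-Glo) following 24 h compound exposure of human lymphoblastoid LYMP2-008 cells at 37 C. Concentration-response data fitted to the Hill equation to give AC50.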

[8] = Cell Viability - LYMP2-014 (AID 983); note: nearly all actives have a fitted effect of over 50% in size; note: potency is the fitted concentration of half-maximal effect
Summary of the method: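 Intracellular ATP loss, read by luciferase luminescence, measures acute cytotoxicity after 24 h compound exposure of lymphoblastoid LYMP2-014 cells (2500/well, 37 C). Concentration-response data fitted to the Hill equation for AC50.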

[9] = Cell Viability - LYMP2-016 (AID 984); note: nearly all actives have a fitted effect of over 55% in size; note: potency is the fitted concentration of half-maximal effect
Summary of the method: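 Cytotoxicity was scored by luminescent ATP content (CellTiter-Glo) after 24 h compound exposure at 37 C of a human lymphoblastoid line at 2500 cells/well. Concentration-response data were fitted to the Hill equation for AC50.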

[10] = Cell Viability - LYMP2-018 (AID 985); note: nearly all actives have a fitted effect of over 50% in size; note: potency is the fitted concentration of half-maximal effect
Summary of the method: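 Viability read as CellTiter-Glo luminescence (cellular ATP) after 24 hr compound exposure at 37 C of 2500 LYMP2-018 lymphoblastoid cells/well, pre-plated 5 hr. Hill-equation modelling gave AC50.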

[11] = Cell Viability - LYMP2-020 (AID 986); note: nearly all actives have a fitted effect of over 55% in size; note: potency is the fitted concentration of half-maximal effect
Summary of the method: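 Cytotoxicity in qHTS format: luminescent ATP readout from CellTiter-Glo after 24 h compound exposure at 37 C in complete medium. LYMP2-020 lymphoblastoid cells were seeded at 2500/well; concentration-response data fitted to the Hill equation for AC50.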

[12] = Cell Viability - LYMP2-022 (AID 987); note: nearly all actives have a fitted effect of over 55% in size; note: potency is the fitted concentration of half-maximal effect
Summary of the method: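 Cytotoxicity read as decreased cellular ATP (CellTiter-Glo luminescence, 30 min room temperature) after 24 hours compound exposure of 2500 lymphoblastoid LYMP2-022 cells/well at 37 C. Concentration-response data fitted with standard Hill equation for AC50.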

[13] = Cell Viability - LYMP2-024 (AID 988); note: nearly all actives have a fitted effect of over 60% in size; note: potency is the fitted concentration of half-maximal effect
Summary of the method: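 Cytotoxicity was taken as a decrease in ATP (CellTiter-Glo luminescence) after 24 hr compound exposure at 37 C of LYMP2-024 lymphoblastoid cells, 2500 cells/well. Concentration-response data were fitted to the Hill equation to give AC50.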

[14] = biological target: Thyroid hormone receptor beta (Homo sapiens) (UniProt P10828); assay: qHTS assay for small molecule agonists of thyroid hormone receptor beta signaling (AID 588545; calls by dose curve;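 note: 0% = DMSO only and 100% = 10 nM T3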)
Thyroid hormone receptor beta (Homo sapiens), sequence (P10828 whole entry, looked up): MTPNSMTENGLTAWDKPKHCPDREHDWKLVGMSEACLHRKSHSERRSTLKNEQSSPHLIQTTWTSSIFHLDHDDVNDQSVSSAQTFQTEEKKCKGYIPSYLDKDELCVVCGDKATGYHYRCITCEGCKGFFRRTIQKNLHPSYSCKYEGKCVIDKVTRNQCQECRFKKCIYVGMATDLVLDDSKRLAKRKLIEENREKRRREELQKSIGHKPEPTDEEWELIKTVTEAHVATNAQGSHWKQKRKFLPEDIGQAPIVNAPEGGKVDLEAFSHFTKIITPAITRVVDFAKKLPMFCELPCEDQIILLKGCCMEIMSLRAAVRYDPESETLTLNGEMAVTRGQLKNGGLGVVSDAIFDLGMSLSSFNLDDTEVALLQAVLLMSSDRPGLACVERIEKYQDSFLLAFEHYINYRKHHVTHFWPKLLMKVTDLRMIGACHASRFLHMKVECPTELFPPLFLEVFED
Summary of the method: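 Compounds were tested as agonists in TR-UAS-bla-GripTite HEK 293 cells. After 18 hrs at 37 C, CCF4 substrate was added and fluorescence read after 2 hrs at room temperature.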

[15] = biological target: Nuclear receptor ROR-gamma (Homo sapiens) (UniProt P51449); assay: qHTS assay for small molecule antagonists of the retinoid-related orphan receptor gamma (ROR-gamma) signaling pathway (AID 651802); note: nearly all actives have a fitted effect of over 60% in size; note: potency is the fitted concentration of half-maximal effect
Nuclear receptor ROR-gamma (Homo sapiens), sequence (P51449 whole entry, looked up): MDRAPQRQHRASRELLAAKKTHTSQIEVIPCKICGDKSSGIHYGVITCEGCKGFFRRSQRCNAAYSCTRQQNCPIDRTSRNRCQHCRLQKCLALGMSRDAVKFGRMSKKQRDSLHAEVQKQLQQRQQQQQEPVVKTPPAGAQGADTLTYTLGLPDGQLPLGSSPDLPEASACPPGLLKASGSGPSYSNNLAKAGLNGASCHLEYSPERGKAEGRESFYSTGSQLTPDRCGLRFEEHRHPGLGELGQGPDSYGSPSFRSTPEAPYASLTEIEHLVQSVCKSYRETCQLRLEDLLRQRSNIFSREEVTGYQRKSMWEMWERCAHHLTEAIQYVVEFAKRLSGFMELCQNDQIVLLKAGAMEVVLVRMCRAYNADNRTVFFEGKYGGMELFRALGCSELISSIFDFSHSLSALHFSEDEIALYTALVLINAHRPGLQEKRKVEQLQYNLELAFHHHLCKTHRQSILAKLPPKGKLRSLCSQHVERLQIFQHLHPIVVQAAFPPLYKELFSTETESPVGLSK
Summary of the method: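 Luminescence (One-Glo, 30 min RT) measured 16 h after compound addition and doxycycline induction at 37C. Reporter: RORE-luciferase under TET-inducible ROR-gamma in CHO cells.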

[16] = biological target: Nuclear receptor subfamily 1 group I member 2 (Rattus norvegicus) (UniProt Q9R1A7); assay: qHTS assay for small molecule activators of the rat pregnane X receptor (rPXR) signaling pathway (AID 651751; call rule not given here; note: 0% is about no effect); details: rPXR reporter cells, luciferase (One-Glo), 24 h
Nuclear receptor subfamily 1 group I member 2 (Rattus norvegicus), sequence (Q9R1A7 whole entry, looked up): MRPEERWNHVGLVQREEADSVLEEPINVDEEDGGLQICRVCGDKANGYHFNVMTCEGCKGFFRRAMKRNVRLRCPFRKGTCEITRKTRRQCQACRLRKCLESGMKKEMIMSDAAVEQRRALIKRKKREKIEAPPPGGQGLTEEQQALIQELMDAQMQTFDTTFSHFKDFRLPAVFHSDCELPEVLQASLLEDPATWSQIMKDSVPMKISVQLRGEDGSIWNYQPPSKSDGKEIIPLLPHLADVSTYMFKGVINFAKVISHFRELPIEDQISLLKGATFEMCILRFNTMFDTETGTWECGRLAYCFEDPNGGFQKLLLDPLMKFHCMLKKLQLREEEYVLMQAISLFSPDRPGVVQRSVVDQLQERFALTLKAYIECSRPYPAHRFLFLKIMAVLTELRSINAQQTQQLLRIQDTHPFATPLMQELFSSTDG

[17] = qHTS assay for small molecule activators of the human pregnane X receptor (PXR) signaling pathway (AID 720659; call rule not given here; note: 0% is about no effect)
[18] = qHTS assay for environmental chemicals that activate the Aryl hydrocarbon Receptor (AhR) signaling pathway (AID 651777); details: 1A2-DRE human hepatoma cells, luciferase, 24 h; activation: hits give high values; note: nearly all actives have a fitted effect of over 15% in size; note: potency is the fitted concentration of half-maximal effect; for activation: % of control where 0% means no effect
Summary of the method: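 Following a 24 hr incubation with test chemicals at 37 C and 5% CO2, 1A2-DRE human hepatoma cells received One-Glo reagent; after 30 min at room temperature, luciferase output reflected CYP1A2 induction via AhR.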

[19] = biological target: Vitamin D3 receptor (Homo sapiens) (UniProt P11473); assay: qHTS assay for small molecule agonists of vitamin D receptor signaling (AID 588543; calls by dose curve;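 note: 0% = DMSO basal and 100% = reference agonist control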)
Vitamin D3 receptor (Homo sapiens), sequence (P11473 whole entry, looked up): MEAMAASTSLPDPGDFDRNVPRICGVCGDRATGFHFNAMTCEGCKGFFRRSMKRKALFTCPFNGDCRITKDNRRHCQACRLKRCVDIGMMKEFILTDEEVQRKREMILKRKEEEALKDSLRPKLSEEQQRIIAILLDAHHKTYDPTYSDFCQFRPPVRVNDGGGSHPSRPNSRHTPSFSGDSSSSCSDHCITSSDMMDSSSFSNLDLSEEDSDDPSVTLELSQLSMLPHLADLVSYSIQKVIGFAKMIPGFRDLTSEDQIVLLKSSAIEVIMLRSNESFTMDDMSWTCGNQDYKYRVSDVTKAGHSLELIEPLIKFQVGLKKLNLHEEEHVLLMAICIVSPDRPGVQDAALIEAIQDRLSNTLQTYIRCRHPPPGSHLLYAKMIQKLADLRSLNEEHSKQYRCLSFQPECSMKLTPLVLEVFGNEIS
Summary of the method: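 Agonist-mode beta-lactamase reporter: HEK293T VDR-UAS-bla cells in charcoal-stripped 2% FBS, compound series 16 h 37 C, CCF4 2 h RT. EC50 from Hill fit, scaled against DMSO and 50 nM calcitriol control.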

[20] = biological target: Tumor necrosis factor (Homo sapiens) (UniProt P01375); assay: qHTS assay to identify small molecules that stimulate Tumor Necrosis Factor-alpha (TNF-alpha) secretion (AID 651757; active = well fitted curve in the direction sought with a large enough effect in the signal ratio; the % refers to the signal ratio; note: 0% is about no effect)
Tumor necrosis factor (Homo sapiens), sequence (P01375 whole entry, looked up): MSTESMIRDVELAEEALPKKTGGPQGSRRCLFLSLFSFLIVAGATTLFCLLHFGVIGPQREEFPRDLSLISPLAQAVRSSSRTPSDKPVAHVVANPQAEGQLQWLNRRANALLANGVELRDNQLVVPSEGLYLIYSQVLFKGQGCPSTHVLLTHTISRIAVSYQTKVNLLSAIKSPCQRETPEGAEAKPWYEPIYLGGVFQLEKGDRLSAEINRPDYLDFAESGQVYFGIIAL
Summary of the method: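 Secreted TNF-alpha quantified by TR-FRET sandwich of two labeled anti-TNF-alpha antibodies, incubated 3 hr at room temperature. Preceded by 17 hr, 37 C compound treatment of THP-1 cells at 3000 cells/well.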

O=C(/C=C/c1ccc(O)c(O)c1)OC1C[C@](O)(C(=O)O)C[C@@H](O)[C@H]1O (stereo partly drawn)
inactive: Potency [1] | Potency [2] | Potency [3] | Potency [4] | Potency [5] | Potency [6] | Potency [7] | Potency [8] | Potency [9] | Potency [10] | Potency [11] | Potency [12] | Potency [13] | outcome [14] | Potency [15] | max response [16] -2.65% and 8.84% | outcome [17]

c1ccc2c(c1)-c1cccc3c1c-2cc1ccccc13
inactive: Potency [1] | Potency [2] | Potency [3] | Potency [4] | Potency [5] | Potency [6] | Potency [7] | Potency [8] | Potency [9] | Potency [10] | Potency [11] | Potency [12] | Potency [13]
active: Potency [18] 7.08 µM

Cc1cc(O)c(C(C)(C)C)cc1Sc1cc(C(C)(C)C)c(O)cc1C
inactive: outcome [19] | outcome [20] | activation [18] -3.69% and -11.4%
active: Potency [1] 25.1 µM | Potency [2] 31.6 µM | Potency [4] 39.8 µM | Potency [5] 39.8 µM | Potency [6] 31.6 µM | Potency [7] 31.6 µM | Potency [8] 39.8 µM | Potency [9] 50.1 µM | Potency [10] 50.1 µM | Potency [11] 31.6 µM | Potency [12] 31.6 µM | Potency [13] 39.8 µM | Potency [15] 4.22 µM

Cc1cccc(O)c1C
inactive: Potency [1] | Potency [2] | Potency [3] | Potency [4] | Potency [5] | Potency [6] | Potency [7] | Potency [8] | Potency [9] | Potency [10] | Potency [11] | Potency [12] | Potency [13] | outcome [19] | outcome [14] | outcome [20] | activation [18] -0.837% | Potency [15] | max response [16] -0.434% | outcome [17]

CCCCCCCC[N+](CCCCCCCC)(CCCCCCCC)CCCCCCCC
inactive: outcome [20] | activation [18] -8.33%
active: Potency [1] 3.98 µM | Potency [2] 3.16 µM | Potency [3] 7.94 µM | Potency [4] 6.31 µM | Potency [5] 7.94 µM | Potency [6] 7.94 µM | Potency [7] 3.98 µM | Potency [8] 6.31 µM | Potency [9] 5.01 µM | Potency [10] 5.01 µM | Potency [11] 5.01 µM | Potency [12] 3.16 µM | Potency [13] 3.98 µM | Potency [15] 1.5 µM

O=C(OCC(COC(=O)c1ccccc1)(COC(=O)c1ccccc1)COC(=O)c1ccccc1)c1ccccc1
inactive: Potency [1] | Potency [3] | Potency [4] | Potency [5] | Potency [6] | Potency [7] | Potency [8] | Potency [9] | Potency [10] | Potency [11] | Potency [12] | Potency [13] | outcome [20] | activation [18] -0.471% | Potency [15] | outcome [17]

CN1[C@H]2CC(OC(=O)[C@H](CO)c3ccccc3)C[C@H]1[C@H]1O[C@H]12 (stereo partly drawn)
inactive: Potency [1] | Potency [2] | Potency [4] | Potency [5] | Potency [6] | Potency [7] | Potency [8] | Potency [9] | Potency [10] | Potency [11] | Potency [12] | Potency [13] | outcome [19] | outcome [14] | outcome [20] | activation [18] -0.0972% and -0.778% | Potency [15] | max response [16] -5.42% and 5.83% | outcome [17]

CCCCCC/C(C=O)=C\c1ccccc1
inactive: Potency [1] | Potency [2] | Potency [3] | Potency [4] | Potency [5] | Potency [6] | Potency [7] | Potency [8] | Potency [9] | Potency [10] | Potency [11] | Potency [12] | Potency [13] | outcome [19] | outcome [14] | outcome [20] | activation [18] -0.354% | Potency [15] | max response [16] -2.08% | outcome [17]
